Laboratory results from the supplement of paper PMC10338343.

What follows are sequences tested on MILI (PIWIL2) piRISC loaded with L1MC piRNA (26 nt) (assay: pre-steady-state target cleavage rate (min^-1); guide: L1MC piRNA 5'p-UAACUAAAUACUAUGCAAGCUGUAGG; MIWI and MILI are mouse PIWI proteins and EfPiwi is from a freshwater sponge; tags in brackets are library labels; higher = faster piRNA-guided slicing of the target). Conditions: auxiliary factor: none (no GTSF1).
Method in brief: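 Cleave-'n-Seq: a transcribed, DNA-blocked target RNA library (0.1 nM) was mixed with 1 nM active affinity-purified piRISC carrying one synthetic guide, with or without 500 nM GTSF1 partner protein, in HEPES–potassium acetate buffer at 33 °C for 0–8 or 0–960 min. Uncleaved targets were sequenced and normalised to depth and to weakly complementary targets. Three trials were pooled, and k3 was capped at 0.0001 min^-1. The pre-steady-state cleavage rate came from a burst-and-steady-state fit.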

pre-steady-state target cleavage rate, < 0.0001:
UCCUGGAUGUCGAACGUAUGUAUUUUCAAA [g6:g11:cont:t1A]
UCCUGGAUGUCGUUCCAUAGUAUUUAGAUA
UCCUGGAUGUCGAACGAUAGUAUGUUAGUUA
